Bioassay records deposited in PubChem by National Center for Advancing Translational Sciences (NCATS).
Only some compounds are listed: those with a hit (about 7.9% of all), similar ones and a draw of the others.
KB-3-1 cytotox = KB-3-1 parental cell cytotoxicity. hit rate 1.4% among 400,000. KB-3-1 viability, CellTiter-Glo ATP luminescence, 72 h. Potency, µM (highest dose often 46.1 µM), usual class: cytotoxic; further: on the % scale 0 is the no-effect control and ±100 the full control effect; nearly all actives have a fitted effect of over 60% in size
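Parental KB-3-1 adenocarcinoma cells in phenol-red-free DMEM with 10% FBS were pin-treated with compounds at several concentrations, incubated 72 h at 37 °C, and viability read by CellTiter-Glo luminescence; concentration-effect curves were fitted after normalization.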
KB-V1 cytotox = KB-V1 MDR subline cytotoxicity | KB-V1 MDR cells viability, CellTiter-Glo, 72 h | Potency, µM (series often up to 46.1 µM), most hits filed as cytotoxic | hit rate 3.4% among 400,000 | AID 1347076; further: on the % scale 0 is the no-effect control and ±100 the full control effect; nearly all actives have a fitted effect of over 60% in size
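In this primary screen, KB-V1 cells overexpressing P-gp are incubated with library compounds (lowest to highest concentration) for 72 h at 37 degrees C before a luminescent ATP viability read.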
HT1080 IDH1KD tx = kills HT-1080 cells with IDH1 knockdown. HT-1080 IDH1 knockdown viability, ATP luminescence, 48 h. Potency, µM (top dose mostly 46.1 µM), for inactives: at the top dose activity, negative = toxicity, actives largely listed as cytotoxic. hit rate 2% among 360,000. AID 686971;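 further: 0% = DMSO wells and -100% = cell-free medium wells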
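In this qHTS, HT-1080 cells depleted of IDH1 are exposed for 48 h at 37 °C to compound titrations. Toxicity is scored from CellTiter-Glo luminescence, with DMSO as full viability and medium alone as none.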
SW480 rereplic = induces DNA re-replication in SW480 colon adenocarcinoma cells; AID 624297; hit rate 1.8% among 340,000; SW480 DNA re-replication, Hoechst DNA content imaging, 48 h; Potency, µM (top dose mostly 46.1 µM), for the others: at the top dose re-replication activation, hits mostly activators; further: % of control where 0% means no effect; nearly all actives have a fitted effect of over 55% in size
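DNA re-replication was detected as more nuclei of elevated Hoechst intensity after 48 hr exposure to compound (23 nL pinned per well of 250 cells).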
HT1080-NT tox = kills 2HG-producing HT-1080-NT fibrosarcoma cells. AID 686970. Potency, µM (top dose mostly 46.1 µM), inactives show top-dose activity, negative = less viability, most hits filed as cytotoxic. hit rate 1.6% among 360,000. HT-1080-NT fibrosarcoma viability, CellTiter-Glo ATP luminescence, 48 h;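 further: NT is the 2HG producing partner of a matched IDH1 knockdown line; 0% = DMSO-treated cells and -100% = media-only wells without cells; nearly all actives have a fitted effect of over 55% in size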
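Luminescent CellTiter-Glo readout after 48 hours of compound exposure at 37 degrees C defined viability of HT-1080-NT cells. Activity was normalized to DMSO wells and cell-free media wells; concentration-response curves were fitted and assigned curve classes.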
MCF10A rerep = DNA re-replication induction in MCF 10a cells. MCF 10A DNA re-replication, Hoechst nuclear intensity, 48 h. Potency, µM (titrated, usually from 46.1 µM), inactives show at the highest dose activity, positive = re-replication, most hits filed as activators. hit rate 2.9% among 350,000. AID 624296; further: % of control where 0% means no effect; nearly all actives have a fitted effect of over 50% in size
* = called active by the depositor; i = inactive; ? = inconclusive; nt = not tested or not shown; [ ] = dose if it differs, or a comment. The call rests on the fitted dose curve; in most records, active means well fitted curve in the direction sought with a large enough effect; inconclusive means small, poorly fitted or top-dose-only effect, or another doubt; inactive means no such curve, though single readings can be large; an effect the other way counts as inactive or inconclusive. Potency means the concentration at half of the fitted maximal effect.

SMILES | KB-3-1 cytotox | KB-V1 cytotox | HT1080 IDH1KD tx | SW480 rereplic | HT1080-NT tox | MCF10A rerep
Cc1ccccc1OC1CCN(C(=O)c2cc(COc3ccccc3)on2)CC1 | i | i | 0.1% | 0.8% | 8.2% | ?
Cc1ccccc1CNC(=O)C(=O)NCCC1CCCCN1S(=O)(=O)c1ccccc1 (configuration not stated) | ? | 6.51µM* | -4.4% | -0.5% | 0.7% | 14.7%
CCOC(=O)[C@]12CCCC=C1N(Cc1ccc3c(c1)OCO3)C(=O)[C@H](CC(=O)NCc1ccc(OC)c(OC)c1)C2 | i | i | 7.6% | nt | 2.5% | nt
CCCCOc1ccc(Br)cc1/C(C)=N/NC1=NCCN1 | 4.11µM* | 5.8µM* | 6.51µM* | ? | 8.2µM* | 10.3µM*
O=C(O)c1ccc(N=Nc2c(-c3ccccc3)[nH]oc2=O)cc1 | i | i | 6.0% | 10.8% | 11.1% | -2.0%
Cc1c(/C=N/NC(=O)c2ccccc2O)c2ccccn2c1C(=O)c1ccc(F)cc1 | ? | ? | ? | 19.6% | ? | 6.51µM*
Oc1cccc(-c2nc3ncccn3c2Nc2cccc(C(F)(F)F)c2)c1 | i | i | nt | nt | nt | nt
COc1ccc(COCC(O)CN2CCN(S(=O)(=O)c3c(F)cccc3F)CC2)cc1OC (configuration not stated) | i | 13µM* | 0.1% | ? | 5.1% | 10.4%
NS(=O)(=O)c1ccc(NC(=O)CN2C(=O)COc3ccc(Cl)cc32)cc1 | i | i | nt | nt | nt | nt
Cc1nc(Sc2ccc(Cl)cc2)c(C#N)c(C)c1[N+](=O)[O-] | i | ? | ? | ? | ? | 18.4µM*
O=C(C[N+]12CN3CN(CN(C3)C1)C2)c1ccc(-c2ccccc2)cc1 | ? | i | nt | nt | nt | nt
O=C(Nc1ccc(Cc2ccncc2)cc1)C1CCC(N2C(=O)C3C4C=CC(C5CC45)C3C2=O)CC1 (configuration not stated) | ? | 11.6µM* | ? | 14.2% | ? | ?
NC1=C(Cl)C(=O)c2ccc(S(N)(=O)=O)cc2C1=O | ? | ? | 6.51µM* | 0.731µM* | 8.2µM* | 1.46µM*
CCOc1ccccc1C1C(C(=O)Nc2ccccc2)=C(C)Nc2nc(SCC(=O)c3ccc(C)cc3)nn21 (configuration not stated) | i | i | nt | nt | nt | nt
Cc1c(C)n(CC(O)CNCCO)c2ccccc12 (configuration not stated) | i | i | -1.3% | -1.7% | -3.8% | 0.3%
COCCNC(=O)C1CCCN(S(=O)(=O)c2ccc3c(ccn3C)c2)C1 (configuration not stated) | i | i | nt | nt | nt | nt
CCOc1c(Cl)cc(CNc2ccc(S(N)(=O)=O)cc2)cc1OC | i | i | -10.9% | 7.7% | -0.4% | -2.0%
COc1ccc(S(=O)(=O)NC(=O)C2(C)CCN2C(=O)C2(c3ccccc3)CC2)cc1 (configuration not stated) | i | i | -0.7% | nt | 6.7% | nt
CN(Cc1nc2ccccc2c(=O)[nH]1)C(=O)c1cc(-c2ccc(Br)cc2)nc2ccccc12 | i | 14.6µM* | -26.6% | 21.0% | -14.8% | ?
O=C(Cn1cnc2c(cnn2-c2ccc(F)cc2)c1=O)NCc1ccco1 | 9.2µM* | 8.2µM* | 18.4µM* | ? | ? | 14.6µM*
CC(C)SC1=NC(C)(C)C=C(/C=C/c2ccc(Cl)cc2Cl)N1 | ? | i | ? | ? | ? | 8.2µM*
CC(C)CNS(=O)(=O)c1ccccc1C(=O)N1CCCCC1 | i | 14.6µM* | 3.1% | -5.3% | -3.8% | 0.9%
COc1ccc(Nc2c3c(nc4ccc(C)cc24)CCC3)cc1 | i | i | -28.7% | -7.2% | -25.3% | -4.1%
O=C(Cn1ncc2c3ccccc3n(Cc3ccccc3F)c2c1=O)NCCCN1CCCC1=O | 6.51µM* | ? | -25.2% | -23.9% | -17.0% | 3.5%
O=C(Cc1cccc(F)c1F)NC1CCCN(Cc2ccc(Cl)cc2)C1 (configuration not stated) | i | i | -1.2% | -1.8% | -6.7% | -4.2%
SMILES | KB-3-1 cytotox | KB-V1 cytotox | HT1080 IDH1KD tx | SW480 rereplic | HT1080-NT tox | MCF10A rerep
CC(=O)c1c(C)[nH]c(C(=O)NC2CCCCC2)c1C | i | i | 1.7% | -4.8%[9.22 µM] | 9.1% | -11.0%
Cc1cccc(NC(=O)c2sc3nc4c(c(-c5cccs5)c3c2N)CN(C)CC4)c1 | i | i | -13.3% | ? | -4.8% | 16.4µM*
Cc1ccc(NS(=O)(=O)c2cc(NC(=O)C(C)Oc3ccccc3)ccc2C)c(C)c1 (configuration not stated) | ? | 18.4µM* | ? | 2.3% | -29.5% | 23.3%
O=C(Nc1ccc(CN2CCOCC2)cc1)c1ccc(-c2ccc(Br)cc2)o1 | i | 20.6µM* | ? | ? | 14.1µM* | ?
COc1cc(/C=N/OCC(=O)Nc2ccc(OC(F)F)cc2)ccc1OCc1ccccc1 | 23.1µM* | 8.2µM* | ? | ? | ? | ?
COc1cccc(C(=O)N/N=c2\sc3ccccc3n2C)c1 | i | ? | 19.0% | nt | 8.6% | 3.0%
NC(=O)c1nc[nH]c1C(=O)Nc1cccc(C(F)(F)F)c1 | i | ? | -1.8% | 1.8% | 0.0% | -59.4%
Cc1cccc(OCC(=O)NCC(=O)N/N=C/c2ccccc2)c1 | i | i | 2.0% | -0.5% | 2.0% | 6.9%
CCCc1c(-c2ccc(F)cc2F)ncn1Cc1ccccc1OC | ? | ? | ? | nt | 18.4µM* | nt
Cc1cc(Cl)n2c(nc3cc(F)c(F)cc32)c1C#N | 7.31µM* | 5.8µM* | 5.17µM* | 6.51µM* | 5.8µM* | ?
CCOC(=O)/C(C#N)=C1/C=CN(c2ccccc2)C=N1 | i | i | 21.0% | -2.5% | 18.8% | 9.4%
CC1(C(=O)NS(=O)(=O)c2cccc(Cl)c2)CCN1C(=O)CCc1ccccc1 (configuration not stated) | i | i | 16.4% | nt | -1.4% | nt
CC(Oc1ccc(C(=O)c2ccccc2)cc1)C(=O)N1CCOCC1 (configuration not stated) | i | i | 0.0% | -2.2% | 0.3% | 1.6%
CC(C)(C)n1ncc2c(=O)n(CC(=O)NCc3ccccc3)cnc21 | 7.31µM* | ? | 16.4µM* | 20.6µM* | 16.4µM* | 14.6µM*
CC(C)c1ccc(/C=N/NC(=O)c2nnn(-c3nonc3N)c2CN(C)C2CCCCC2)cc1 | i | i | 29.6% | 15.9% | ? | 13.1%
COC(=O)Cn1c(=O)c2c(n(Cc3ccccc3)c1=O)N/C(=C/c1ccc(Br)cc1)C2=O | ? | ? | -13.3% | ? | -4.4% | 4.61µM*
